Experimental data as given in the supplement of paper PMC12645437, “Orthogonal IMiD-Degron Pairs Induce Selective Protein Degradation in Cells” (ACS Chemical Biology, 2025).
The full ranking holds about 8,300 sequences; the median of “log2 fold change of degron read counts, EGFP-low vs EGFP+ sorted cells (limma voom), compound-induced degradation” is about -1.1, and the highest 2% start at about 3.2. This is one part of a sample in which the highest values are shown more often than they occur.

T1: CRBN, Q96SW2
T1 chain: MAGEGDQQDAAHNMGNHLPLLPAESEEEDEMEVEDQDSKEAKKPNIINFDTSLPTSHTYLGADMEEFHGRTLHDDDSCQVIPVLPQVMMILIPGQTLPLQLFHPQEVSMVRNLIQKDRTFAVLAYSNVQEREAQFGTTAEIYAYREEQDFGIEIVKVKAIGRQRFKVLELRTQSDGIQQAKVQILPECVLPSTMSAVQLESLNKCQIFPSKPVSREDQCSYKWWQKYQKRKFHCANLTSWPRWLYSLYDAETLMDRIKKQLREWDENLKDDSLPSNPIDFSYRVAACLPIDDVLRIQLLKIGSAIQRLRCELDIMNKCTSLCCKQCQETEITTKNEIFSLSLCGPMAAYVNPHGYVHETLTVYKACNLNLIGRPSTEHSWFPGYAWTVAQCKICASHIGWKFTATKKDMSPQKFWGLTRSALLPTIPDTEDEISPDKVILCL


Target: T1, CRBN, Q96SW2
Experiment: log2 fold change of degron read counts, EGFP-low vs EGFP+ sorted cells (limma voom), compound-induced degradation; higher = more compound-induced degradation of the degron-EGFP fusion; degrons are variants of IKZF1/3 zinc finger 2; compound dose not given here
Details: Jurkat, 18 h
[1] = compound: compound 19 (5-tert-butyl-thalidomide)
[2] = compound: compound 22 (5-morpholino-thalidomide)
[3] = compound: compound 33 (diphenyl IMiD analogue)
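Also: pooled lentiviral library of zinc finger degron-EGFP fusions in mCherry-positive Jurkat cells, FACS-sorted after compound exposure, with degron abundance counted by next-generation sequencing.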

Sequence	log2 fold change of degron read counts [1]	log2 fold change of degron read counts [2]	log2 fold change of degron read counts [3]	log2 fold change of degron read counts (compound: thalidomide)
FRCSVCGHRFTQKGNLLRHIKL [46F_47R_49S_50V_52G_53H_54R_55F_67L_, Q9UKT9]	-2.02	-2.85	-2.44	-2.23
FYCNQCGHGFTQKGNLLRHIKL [46F_47Y_49N_50Q_52G_53H_54G_55F_67L_, Q9UKT9]	-2.38	-2.88	-2.5	-2.33
FNCDVCGAIFTQKGNLLRHIKL [46F_47N_49D_50V_52G_53A_54I_55F_67L_, Q9UKT9]	-1.74	-3.02	-1.86	-2.46
FWCEQCGAKFTQKGNLLRHIKL [46F_47W_49E_50Q_52G_53A_54K_55F_67L_, Q9UKT9]	2.4	1.97	-0.464	-0.551
LMCNQCGFMCTQKGNLLRHIKL [46L_47M_49N_50Q_52G_53F_54M_55C_67L_, Q9UKT9]	-1.58	-1.89	-0.98	-1.42
FSCDVCGATFTQKGNLLRHIKL [46F_47S_49D_50V_52G_53A_54T_55F_67L_, Q9UKT9]	0.618	0.269	0.317	-0.694
FDCEICGHGFTQKGNLLRHIKL [46F_47D_49E_50I_52G_53H_54G_55F_67L_, Q9UKT9]	-3.03	-3.17	-3	-2.57
FSCEICGHVFTQKGNLLRHIKL [46F_47S_49E_50I_52G_53H_54V_55F_67L_, Q9UKT9]	-2.99	-2.93	-2.63	-2.67
FYCDQCGAIFTQKGNLLRHIKL [46F_47Y_49D_50Q_52G_53A_54I_55F_67L_, Q9UKT9]	-1.03	-1.1	-1.87	-2.56
FFCPICGAGFTQKGNLLRHIKL [46F_47F_49P_50I_52G_53A_54G_55F_67L_, Q9UKT9]	3.02	2.16	1.63	0.485
FECEVCGAVFTQKGNLLRHIKL [46F_47E_49E_50V_52G_53A_54V_55F_67L_, Q9UKT9]	-0.492	-0.885	1.58	2.31
FYCEVCGAVFTQKGNLLRHIKL [46F_47Y_49E_50V_52G_53A_54V_55F_67L_, Q9UKT9]	3.58	3.79	2.82	0.689
FMCEVCGAVFTQKGNLLRHIKL [46F_47M_49E_50V_52G_53A_54V_55F_67L_, Q9UKT9]	-1.47	-0.776	2.27	0.961
FVCDVCGADFTQKGNLLRHIKL [46F_47V_49D_50V_52G_53A_54D_55F_67L_, Q9UKT9]	-2.64	-1.98	-2.16	-1.73
FRCEICGATFTQKGNLLRHIKL [46F_47R_49E_50I_52G_53A_54T_55F_67L_, Q9UKT9]	-0.98	-0.654	1.54	1.42
FCCEICGATFTQKGNLLRHIKL [46F_47C_49E_50I_52G_53A_54T_55F_67L_, Q9UKT9]	2.13	2.25	2.55	2.33
FFCEICGATFTQKGNLLRHIKL [46F_47F_49E_50I_52G_53A_54T_55F_67L_, Q9UKT9]	3.27	3.8	1.79	1.49
FYCEICGATFTQKGNLLRHIKL [46F_47Y_49E_50I_52G_53A_54T_55F_67L_, Q9UKT9]	3.58	4.05	2.59	1.19
FKCEICGATFTQKGNLLRHIKL [46F_47K_49E_50I_52G_53A_54T_55F_67L_, Q9UKT9]	-1.26	-3.54	-2.61	-1.06
FMCEICGATFTQKGNLLRHIKL [46F_47M_49E_50I_52G_53A_54T_55F_67L_, Q9UKT9]	-1.21	-0.67	2.2	1.15
FTCEICGATFTQKGNLLRHIKL [46F_47T_49E_50I_52G_53A_54T_55F_67L_, Q9UKT9]	0.577	2.27	2.39	2.99
FDCEICGATFTQKGNLLRHIKL [46F_47D_49E_50I_52G_53A_54T_55F_67L_, Q9UKT9]	1.71	0.141	0.186	0.436
FQCEICGATFTQKGNLLRHIKL [46F_47Q_49E_50I_52G_53A_54T_55F_67L_, Q9UKT9]	0.665	2.58	2.4	3.26
FLCEICGATFTQKGNLLRHIKL [46F_47L_49E_50I_52G_53A_54T_55F_67L_, Q9UKT9]	-1.3	-1.41	0.852	1.8
FACEICGATFTQKGNLLRHIKL [46F_47A_49E_50I_52G_53A_54T_55F_67L_, Q9UKT9]	3.33	2.04	0.691	0.374
FSCEICGATFTQKGNLLRHIKL [46F_47S_49E_50I_52G_53A_54T_55F_67L_, Q9UKT9]	2.83	2.57	1.79	1.36
LNCNQCGFHCTQKGNLLRHIKL [46L_47N_49N_50Q_52G_53F_54H_55C_67L_, Q9UKT9]	-1.47	-2.01	-1.68	-1.54
FGCEICGRQFTQKGNLLRHIKL [46F_47G_49E_50I_52G_53R_54Q_55F_67L_, Q9UKT9]	-0.21	-0.999	-1.15	-1.42
